Source: PubChem BioAssay (NCATS)
Where “and” joins values, the source holds several entries; their conditions need not be identical. Equal entries are not always repeated. Inconclusive results are not listed. More than one record can exist for a structure, and the calls need not agree. Calls of active or inactive are those of the source. Calls come from the whole dose curve; as a rule, active = well fitted cell-killing curve with a large enough effect; inconclusive = small, poorly fitted or top-dose-only effect, or effect the other way; inactive = flat fitted curve, though single readings scatter.

Key:
Test in all cases: Primary qHTS to identify gynecologic anti-cancer compounds using libraries of approved drugs and bioactive compounds (AID 1345084); note: nearly all actives have a fitted effect of over 55% in size
Conditions in all cases: Gynecologic cancer cell panel viability, ATPlite luminescence, 48 h; series mostly up to 57.5 µM
[1] = system: OV90
In short: (§1)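 Luminescence from the ATPlite ATP-monitoring reagent indicates viable cell number; lower signal means cytotoxicity. Cells received compound 16 h after seeding and were exposed for 48 h across five concentrations.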

[2] = system: PA-1
In short: as §1

[3] = system: SKOV3
In short: as §1

[4] = system: Tov-21-G
In short: as §1

[5] = system: Tov112D
In short: as §1

Measured: Potency
Potency is the fitted concentration of half-maximal effect.

Brc1ccc([C@H]2CN3CCSC3=N2)cc1
inactive: all assays above

Cc1ccc(CCn2c3c(c4cc(Cl)ccc42)CN(C)CC3)cn1
inactive: all assays above

COc1cc(OC)nc(O[C@H](C(=O)O)C(OC)(c2ccccc2)c2ccccc2)n1
inactive: all assays above

COCCc1ccccn1
inactive: all assays above

O=C1CC(c2ccc(Cl)cc2)CC(=O)N1
inactive: all assays above

COC(=O)/C=C(/C)N
inactive: all assays above

CC1(C)O[C@@H]2C[C@H]3[C@@H]4CCC5=CC(=O)C=C[C@]5(C)[C@@]4(F)[C@@H](O)C[C@]3(C)[C@]2(C(=O)CO)O1
inactive: all assays above

COc1ccccc1N1CCN(CCN2C(=O)CC3(CCCC3)CC2=O)CC1
inactive: all assays above

CCCCC(CC)CNC(=O)CC(C)OC(=O)CCC(=O)O (stereo not given)
inactive: all assays above

CC(C)(C)c1ccc(C(=O)CCCCl)cc1
inactive: all assays above

O=C(c1cc(O)c(O)c(O)c1)c1ccc(O)c(O)c1O
inactive: all assays above

O=C(O)c1ccc(OCCN2CCCCC2)cc1
inactive: all assays above

CCS(=O)(=O)c1ccc(OC)c(C(=O)OC)c1
inactive: all assays above

COc1ccccc1N1CCN(CC(O)COc2cc(OC)c(OC)c(OC)c2)CC1 (stereo not given)
inactive: all assays above

CCCc1ncc(C(=O)O)s1
inactive: all assays above

COc1ccc(/C(C)=C/C(=O)O)c(OC)c1
inactive: all assays above

COC(=O)c1cc(Cl)c(NC(C)=O)cc1OC
inactive: all assays above

CC(=O)O[C@@H]1CC2C3CCc4cc(OC(=O)c5ccccc5)ccc4C3CCC2(C)[C@H]1OC(C)=O (stereo not given in full)
inactive: all assays above

OC1(c2ccc(Cl)c(C(F)(F)F)c2)CCN(CCCC(c2ccc(F)cc2)c2ccc(F)cc2)CC1
active: [1] 25.1 µM and 31.6 µM | [3] 25.1 µM
inactive: [2] | [4]
31.6 µM (active) and inactive: [5]

CCOC(=O)C(O)c1ccccc1 (stereo not given)
inactive: all assays above

CCC1(c2cnc[nH]2)Cc2ccccc2C1
inactive: all assays above

CCC(C(=O)OCCN1CCOC(c2ccccc2)C1C)c1ccccc1 (stereo not given)
inactive: all assays above

CCCCCCCCCCCCCCCCCCN(C)C
inactive: all assays above

Clc1ccc2c(c1)Nc1ccccc1S2
inactive: all assays above

COC(=O)C1=CO[C@@H](O)[C@@H]2C(CO)=CC[C@H]12
inactive: all assays above

COCCc1ccc(OCC2CO2)cc1 (stereo not given)
inactive: all assays above

CC(C)(C)c1cc(C=O)cc(C(C)(C)C)c1O
inactive: all assays above

Nc1nc2ccccc2n1Cc1ccc(F)cc1
inactive: all assays above

COc1ccc(CCC(C)=O)cc1
inactive: all assays above

Cc1cccc(OCC(O)CNC(C)(C)C)c1C (stereo not given)
inactive: all assays above
